Consider 33 compounds from PubChem BioAssay (EPA / NIEHS).

A word on the AC50: it is the concentration at which the activity in the assay is half-maximal.

Molecules are shown by their SMILES. Where “and” joins values, the source holds several entries; their conditions need not be identical. Equal values may be shown once. Calls of active or inactive are those of the source. How the source made its calls: active means hit-call score of the fitted dose curve at least 0.9, where 1 is the maximum; inactive means score below 0.9.

Read-out in one test: Matrix Metallopeptidase 9 (MMP9), MMP9 (gene 4318)
The test can be described thus: BSK_KF3CT_MMP9: BioMAP Diversity Plus: KF3CT Assay for Matrix Metallopeptidase 9 (MMP9) Biomarker Activity (AID 2283074).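 On AC50: MMP9 protein level quantified by ELISA in the co-culture.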 As to conditions: primary human keratinocytes with fibroblasts; actives raise or lower the signal. Put shortly: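 Human keratinocyte/foreskin fibroblast co-culture; compound added; 24 h; MMP-9 by ELISA; bidirectional fit vs DMSO baseline.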
For `CN(C(=O)C(F)(F)C(F)(F)C(F)(F)F)[Si](C)(C)C`, the result was inactive.

`C=C(C)C(=O)OCC(F)(F)C(F)(F)C(F)(F)C(F)F`: the result was inactive.

`NC(=O)C(F)(F)C(F)(F)C(F)(F)C(F)(F)C(N)=O`: the result was inactive.

As for `O=C(O)C(F)(F)C(F)(F)C(F)(F)OC(F)(F)F`, the outcome was inactive.

Regarding `FC(F)(F)C(F)(F)C(F)(F)CC1CO1` (stereo unspecified), the outcome was inactive.

For the compound `FC(F)(F)C(F)(F)C(F)(F)C(F)(F)C(F)(F)C(F)(F)CC[Si](Cl)(Cl)Cl`, the result was inactive.

On to `NC(=O)C(F)(F)C(F)(F)C(F)(F)C(F)F`, for which the result was inactive.

`OCCCCC(F)(F)C(F)(F)C(F)(F)C(F)(F)F`: the result was inactive.

Take `OCC(F)(F)C(F)(F)C(F)(F)C(F)(F)C(F)(F)C(F)(F)CO`: the outcome was inactive.

For the compound `C=CC(=O)OCCC(F)(F)C(F)(F)C(F)(F)C(F)(F)F`, the outcome was inactive.

For `O=S(=O)(O)CCC(F)(F)C(F)(F)C(F)(F)C(F)(F)F`, the result was inactive.

Turning to `O=C(O)C(F)(F)C(F)(F)C(F)(F)C(=O)O`, the result was inactive.

In the case of `NC(O)(C(F)(F)F)C(F)(F)F`, the outcome was inactive.

Take `OCCCC(F)(F)C(F)(F)C(F)(F)C(F)(F)C(F)(F)C(F)(F)C(F)(F)C(F)(F)F`: the AC50 was 9.36 µM (active) and 10.8 µM (active).

`O=C(O)C(F)(F)OC(F)(F)C(F)(F)OC(F)(F)C(F)(F)OC(F)(F)F`: the result was inactive.

As to `O=C(O)CCC(F)(F)C(F)(F)C(F)(F)F`, the result was inactive.

`OCC(O)CC(F)(F)C(F)(F)C(F)(F)C(F)(F)C(F)(F)C(F)(F)C(F)(F)C(F)(F)F` (stereo unspecified): the outcome was inactive.

Regarding `NC(=O)C(F)(F)C(F)(F)C(F)(F)F`, the result was inactive.

In the case of `O=S(=O)(Cl)C(F)(F)C(F)(F)C(F)(F)C(F)(F)C(F)(F)C(F)(F)C(F)(F)C(F)(F)F`, the concentration at half-maximal activity (AC50) is 30 µM (active) and 51.1 µM (active).

With `NCC(F)(F)C(F)(F)C(F)(F)C(F)(F)C(F)(F)C(F)(F)F`, the outcome was inactive.

Turning to `COC(F)(C(F)F)C(F)(F)F` (stereo unspecified), the outcome was inactive.

With `OCC(O)CC(F)(F)C(F)(F)C(F)(F)C(F)(F)F` (stereo unspecified), the result was inactive.

`C[Si](Cl)(Cl)CCC(F)(F)C(F)(F)C(F)(F)C(F)(F)C(F)(F)C(F)(F)F`: the outcome was inactive.

On to `CO[Si](C)(CCC(F)(F)C(F)(F)C(F)(F)C(F)(F)C(F)(F)C(F)(F)F)OC`, for which the outcome was inactive.

As to `O=S(=O)(O)CCC(F)(F)C(F)(F)C(F)(F)C(F)(F)C(F)(F)C(F)(F)C(F)(F)C(F)(F)F`, the outcome was inactive.

As for `C=CC(=O)OCC(F)(F)C(F)(F)C(F)(F)COC(=O)C=C`, the AC50 was 24 µM (active) and 20.9 µM (active).

Regarding `O=C(O)C(F)(F)C(F)(F)C(F)(F)C(F)(F)C(F)(F)C(F)(F)C(F)F`, the result was inactive.

In the case of `CCN=C1C=CC(=C(c2ccc(N(CC)CC)cc2)c2ccc(N(CC)CC)cc2)c2ccccc21`, the AC50 is 1.61 µM (active) and 1.54 µM (active).

Regarding `OCC(F)(F)C(F)(F)C(F)(F)CO`, the outcome was inactive.

Take `CCOC(=O)CC(=O)C(F)(F)C(F)(F)F`: the outcome was inactive.

On to `NC(=O)C(F)(F)C(F)(F)C(F)(F)C(F)(F)C(F)(F)C(F)(F)C(F)(F)F`, for which the result was inactive.

On to `OC(O)C(F)(F)C(F)(F)F`, for which the outcome was inactive.

Consider `O=C(Cl)C(F)(F)C(F)(F)C(F)(F)C(F)(F)C(F)(F)C(F)(F)C(F)(F)F`, for which the result was inactive.

Read-out in another test: urokinase plasminogen activator (uPA), PLAU (gene 5328)
The test can be described thus: BSK_KF3CT_uPA: BioMAP Diversity Plus: KF3CT Assay for urokinase plasminogen activator (uPA) Biomarker Activity (AID 2283075). As to conditions: primary human keratinocytes with fibroblasts; actives raise or lower the signal. Put shortly: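 ELISA readout of uPA, analyzed for signal gain or loss relative to DMSO, from a human primary keratinocyte–foreskin fibroblast co-culture measured 24 h after chemical treatment.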
`CN(C(=O)C(F)(F)C(F)(F)C(F)(F)F)[Si](C)(C)C`: the result was inactive.

For `C=C(C)C(=O)OCC(F)(F)C(F)(F)C(F)(F)C(F)F`, the outcome was inactive.

In the case of `NC(=O)C(F)(F)C(F)(F)C(F)(F)C(F)(F)C(N)=O`, the outcome was inactive.

On to `O=C(O)C(F)(F)C(F)(F)C(F)(F)OC(F)(F)F`, for which the outcome was inactive.

Consider `FC(F)(F)C(F)(F)C(F)(F)CC1CO1` (stereo unspecified), for which the result was inactive.

With `FC(F)(F)C(F)(F)C(F)(F)C(F)(F)C(F)(F)C(F)(F)CC[Si](Cl)(Cl)Cl`, the result was inactive.

As for `NC(=O)C(F)(F)C(F)(F)C(F)(F)C(F)F`, the outcome was inactive.

With `OCCCCC(F)(F)C(F)(F)C(F)(F)C(F)(F)F`, the result was inactive.

In the case of `OCC(F)(F)C(F)(F)C(F)(F)C(F)(F)C(F)(F)C(F)(F)CO`, the outcome was inactive.

For the compound `C=CC(=O)OCCC(F)(F)C(F)(F)C(F)(F)C(F)(F)F`, the outcome was inactive.

For the compound `O=S(=O)(O)CCC(F)(F)C(F)(F)C(F)(F)C(F)(F)F`, the result was inactive.

In the case of `O=C(O)C(F)(F)C(F)(F)C(F)(F)C(=O)O`, the result was inactive.

On to `NC(O)(C(F)(F)F)C(F)(F)F`, for which the result was inactive.

In the case of `OCCCC(F)(F)C(F)(F)C(F)(F)C(F)(F)C(F)(F)C(F)(F)C(F)(F)C(F)(F)F`, the AC50 is 14.9 µM (active) and 9.45 µM (active).

On to `O=C(O)C(F)(F)OC(F)(F)C(F)(F)OC(F)(F)C(F)(F)OC(F)(F)F`, for which the outcome was inactive.

For the compound `O=C(O)CCC(F)(F)C(F)(F)C(F)(F)F`, the result was inactive.

With `OCC(O)CC(F)(F)C(F)(F)C(F)(F)C(F)(F)C(F)(F)C(F)(F)C(F)(F)C(F)(F)F` (stereo unspecified), the outcome was inactive.

As for `NC(=O)C(F)(F)C(F)(F)C(F)(F)F`, the outcome was inactive.

`O=S(=O)(Cl)C(F)(F)C(F)(F)C(F)(F)C(F)(F)C(F)(F)C(F)(F)C(F)(F)C(F)(F)F`: the result was inactive.

In the case of `NCC(F)(F)C(F)(F)C(F)(F)C(F)(F)C(F)(F)C(F)(F)F`, the outcome was inactive.

As for `COC(F)(C(F)F)C(F)(F)F` (stereo unspecified), the result was inactive.

As for `OCC(O)CC(F)(F)C(F)(F)C(F)(F)C(F)(F)F` (stereo unspecified), the result was inactive.

Turning to `C[Si](Cl)(Cl)CCC(F)(F)C(F)(F)C(F)(F)C(F)(F)C(F)(F)C(F)(F)F`, the result was inactive.

Regarding `CO[Si](C)(CCC(F)(F)C(F)(F)C(F)(F)C(F)(F)C(F)(F)C(F)(F)F)OC`, the outcome was inactive.

Regarding `O=S(=O)(O)CCC(F)(F)C(F)(F)C(F)(F)C(F)(F)C(F)(F)C(F)(F)C(F)(F)C(F)(F)F`, the outcome was inactive.

`C=CC(=O)OCC(F)(F)C(F)(F)C(F)(F)COC(=O)C=C`: the AC50 was 21.1 µM (active) and 25.7 µM (active).

Consider `O=C(O)C(F)(F)C(F)(F)C(F)(F)C(F)(F)C(F)(F)C(F)(F)C(F)F`, for which the outcome was inactive.

On to `CCN=C1C=CC(=C(c2ccc(N(CC)CC)cc2)c2ccc(N(CC)CC)cc2)c2ccccc21`, for which the concentration at half-maximal activity (AC50) is 2.62 µM (active) and 1.92 µM (active).

In the case of `OCC(F)(F)C(F)(F)C(F)(F)CO`, the result was inactive.

Consider `CCOC(=O)CC(=O)C(F)(F)C(F)(F)F`, for which the outcome was inactive.

As for `NC(=O)C(F)(F)C(F)(F)C(F)(F)C(F)(F)C(F)(F)C(F)(F)C(F)(F)F`, the outcome was inactive.

With `OC(O)C(F)(F)C(F)(F)F`, the result was inactive.

As to `O=C(Cl)C(F)(F)C(F)(F)C(F)(F)C(F)(F)C(F)(F)C(F)(F)C(F)(F)F`, the outcome was inactive.
